The panel holds about 83,000 compounds, 20% with a hit somewhere; the sample as a whole holds those more often.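 Percent growth is the endpoint: 0 to 100 indicates growth inhibition (40 means 60% inhibition), 0 means no net growth, and negative values indicate cell death.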 Values without a mark were called inactive. The source made the active and inactive calls. Rule for the calls: active = growth percent below 10; inactive = the rest.
What was measured:
Test in all cases: NCI-60 one-dose screen, 48 h (100 = growth as untreated, 0 = no growth, -100 = all killed)
Details in all cases: 10 µM unless noted
NCI-H23 lung = tested on: NCI-H23 lung
NCI-H226 lung = tested on: NCI-H226 lung
NCI-H322M lung = tested on: NCI-H322M lung
HOP-62 NSCLC = tested on: HOP-62 NSCLC
NCI-H460 lung = tested on: NCI-H460 lung
HOP-92 NSCLC = tested on: HOP-92 NSCLC
NCI-H522 lung = tested on: NCI-H522 lung
A549/ATCC NSCLC = tested on: A549/ATCC NSCLC
786-0 renal = tested on: 786-0 renal
COLO 205 colon = tested on: COLO 205 colon
DU-145 prostate = tested on: DU-145 prostate
K-562 leukemia = tested on: K-562 leukemia
MALME-3M melanoma = tested on: MALME-3M melanoma
RXF 393 renal = tested on: RXF 393 renal
SF-268 CNS = tested on: SF-268 CNS
SF-295 CNS = tested on: SF-295 CNS
SF-539 CNS = tested on: SF-539 CNS
UACC-257 melanoma = tested on: UACC-257 melanoma
M14 melanoma = tested on: M14 melanoma
MDA-MB-231 breast = tested on: MDA-MB-231 breast

| SMILES | growth (NCI-H23 lung) | growth (NCI-H226 lung) | growth (NCI-H322M lung) | growth (HOP-62 NSCLC) | growth (NCI-H460 lung) | growth (HOP-92 NSCLC) | growth (NCI-H522 lung) | growth (A549/ATCC NSCLC) | growth (786-0 renal) | growth (COLO 205 colon) | growth (DU-145 prostate) | growth (K-562 leukemia) | growth (MALME-3M melanoma) | growth (RXF 393 renal) [%] | growth (SF-268 CNS) | growth (SF-295 CNS) | growth (SF-539 CNS) | growth (UACC-257 melanoma) | growth (M14 melanoma) | growth (MDA-MB-231 breast) |
| --- | --- | --- | --- | --- | --- | --- | --- | --- | --- | --- | --- | --- | --- | --- | --- | --- | --- | --- | --- | --- |
| CCOC(=O)c1c(C)n(Cc2ccccc2)c2cc(CN(C)C)c(O)cc12 | 57.2% | 91.3% | 41.8% | 47.9% | 53.4% | 8.81% (active) | 77.9% | 79.5% | 57.8% | 58% | 79.9% | 29.3% | 103% | 66.9 | 82.9% | 43.6% | 57.8% | 81.8% | 81.3% | – |
| CC(C)=CCC/C(C)=C/C=N\N=C(/N)N[N+](=O)[O-] | 97.6% | 99.3% | 95.9% | 87.2% | 110% | 89.8% | 47.7% | 97.4% | 80.4% | 103% | 102% | 95.9% | 93.5% | 122 | 93% | 101% | 89.2% | 107% | 102% | – |
| CCCCCCCC(=O)OCC(=O)[C@]1(O)Cc2c(O)c3c(c(O)c2[C@@H](OC2CC(N)C(O)C(C)O2)C1)C(=O)c1c(OC)cccc1C3=O (some centres undefined) | -76.2% (active) | -65.9% (active) | -72.8% (active) | -63.1% (active) | -92.9% (active) | -73.5% (active) | -63.2% (active) | -97.6% (active) | -82.9% (active) | -85.7% (active) | -100% (active) | -86.7% (active) | -70.7% (active) | – | -82.1% (active) | -68.1% (active) | -79.9% (active) | -98.2% (active) | -69.8% (active) | -72.4% (active) |
| Cc1ccc(Nc2nc3c(s2)C2=CC[C@@H]4[C@H](CC[C@]5(C)C(=O)CC[C@@H]45)[C@@]2(C)CC3)cc1 | 58.4% | 69.5% | 61.8% | 43.4% | 38.9% | 78.6% | 56.3% | 55.8% | 9.1% (active) | 63.5% | 46.5% | 19.8% | 70% | – | 56.3% | 5.48% (active) | 3.73% (active) | 80.3% | 62.2% | 52.8% |
| c1ccc(Nc2nc(-c3ccccc3)c[se]2)cc1 | 87.2% | 81.4% | 69.8% | 69.8% | 100% | 59.8% | 68.6% | 87.5% | 93% | 104% | 98.4% | 80.1% | 78.6% | – | 95.7% | 93% | 93.7% | 98.6% | 87.3% | 64.3% |
| Cc1ccc(C(=O)NCCCOc2ccc(N)cc2Cl)cc1S(=O)(=O)F | 98.9% | 89% | 87.2% | 89.1% | 102% | 96.6% | 73.5% | 90.1% | 86% | 105% | 107% | 91.9% | 87.6% | – | 102% | 86.3% | 103% | 87.1% | 97.8% | 106% |
| COC(=O)[C@@H](C)C[C@H](Cc1ccccc1)NC(=O)c1csc(CC[C@H](C(C)C)N(C)C(=O)[C@@H](NC(=O)[C@H]2CCCCN2C)C(C)C)n1 | 32.4% | 50.2% | 44.4% | 21.7% | 6.76% (active) | 52.8% | -12.9% (active) | 19% | 10.9% | -38.9% (active) | 10.8% | 6.9% (active) | 61.2% | – | 27% | -6.82% (active) | -9.08% (active) | – | -13.3% (active) | 14.2% |
| O=P1(NCCCl)OCCCN1CCCl (centres undefined) | 107% | 109% | 106% | 108% | 109% | 97.4% | 99.5% | 121% | 93.5% | 112% | 110% | 95.8% | 120% | – | 109% | 99.2% | 98.3% | 116% | 106% | 120% |
| CC1(C)[C@H](O)[C@H](F)C[C@@]2(C)Oc3ccc(C(=O)Nc4ccc5c(c4)NC(=O)C54CCN(CCCCC#N)CC4)cc3C[C@H]12 | 55.4% | 69.9% | 91.9% | 12.8% | 21.3% | 41.7% | -4.72% (active) | 19.5% | 21.5% | -23.7% (active) | 48.5% | 2.93% (active) | 13.5% | – | 43.6% | -59.6% (active) | 8.86% (active) | – | -6.54% (active) | 28.8% |
| CCCCN1CCCC[C@@H]1C(=O)N[C@H](C(=O)N(C)[C@H](CCc1nc(C(=O)N[C@@H](Cc2ccccc2)C[C@H](C)C(=O)OC)cs1)C(C)C)[C@@H](C)CC | 62.6% | 84% | 71.1% | 56.9% | 57.5% | 22.2% | 25.1% | 58.8% | 66.8% | 22.3% | 79.2% | 34% | 48.5% | – | 64.4% | 26.3% | 84% | – | 48.6% | 59.6% |
| Nc1nc([Se])c2ncn(C3OC(CO)C(O)C3O)c2n1 (centres undefined) | 51% | 78.5% | 84.3% | 12.3% | 27.4% | 43% | 71.6% | 102% | 29.4% | 124% | 39.9% | 21.7% | 69.3% | – | 87% | 42.6% | 81% | 83.8% | 40.6% | 22% |
| COC1=CC(=O)O[C@@H](/C=C/c2ccc3c(c2)OCO3)C1 | 117% | 92.8% | 97.5% | 112% | 118% | 60.9% | 98.3% | 97% | 112% | 125% | 141% | 93.9% | 119% | – | 111% | 122% | 107% | 120% | 109% | 107% |
| CC[C@H](C)[C@H](NC(=O)[C@H]1CCCCN1C)C(=O)N(C)[C@H](CCc1nc(C(=O)N[C@@H](Cc2ccccc2)C[C@H](C)C(=O)OC)cs1)C(C)C | 31% | 28.6% | 40.9% | 14.3% | 6.43% (active) | 12.9% | -14.6% (active) | 17% | 7.3% (active) | -64.1% (active) | 6.52% (active) | 9.7% (active) | 65.4% | – | 19.6% | 7.05% (active) | 0.775% (active) | – | -15.3% (active) | 11.8% |
| CC(C)(N)Cc1ccccc1 | 113% | 107% | 105% | 118% | 111% | 87.8% | 90.9% | 103% | 91.3% | 116% | 115% | 92.8% | 112% | – | 113% | 98.1% | 107% | 101% | 105% | 119% |
| CC(=O)O[C@H]1CC[C@]2(C)[C@H]3CC[C@]4(C)[C@@H](OC(C)=O)CC[C@H]4[C@@H]3[C@@H](C)[C@]2(O)C1 | 111% | 104% | 106% | 105% | 116% | 108% | 94.8% | 114% | 103% | 104% | 107% | 85.1% | – | 114 | 112% | – | 99.6% | 127% | 109% | 108% |
| CNCc1cccnc1 | 104% | 101% | 113% | 114% | 114% | 108% | 84.2% | 97.6% | 107% | 122% | 111% | – | 124% | 121 | 104% | 95.5% | 112% | 105% | 117% | 126% |

Reference: PubChem BioAssay (NCI)
